Measured values taken from PubChem BioAssay.
A number with no mark means an inactive call. Where a call stands in place of a potency, no number is given. For some assays here: Potency and affinity values are given separately. Calls of active or inactive are those of the source. Unless noted, how the calls were made is not given here.

Legend:
[1] = antimalarial activity against Dd2 strain (AID 2302;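 active means growth inhibition above 50% at the single 2 µM test dose, taken to imply half-maximal potency below 2 µM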); conditions: P. falciparum Dd2 in RBCs, LDH growth readout, 72 h; at 2 µM; active compounds read high
[2] = HepG2 cytotoxicity, primary screen, cytotoxicity control for P. falciparum antimalarial project, cell-based, ATP luminescence (AID 2303;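 active means inhibition above 50%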); conditions: HepG2 viability, 24-48 h, at 10 µM, active compounds read high
[3] = target: L-lactate dehydrogenase (Plasmodium falciparum (isolate CDC / Honduras)) (UniProt Q27743); test: PfLDH activity inhibition – cell lysate, 3D7 strain, counter-screen for P. falciparum growth inhibition project (AID 2304); conditions: P. falciparum 3D7 crude extract, LDH APAD/NBT absorbance; at 2 µM; active compounds read high
[4] = inhibition of 3D7 malaria parasite growth – strain 3D7 (AID 2306); conditions: P. falciparum 3D7 erythrocytic growth, LDH absorbance, 72 h; at 2 µM; active compounds read high
[5] = target: Calcium-dependent protein kinase 1 (Plasmodium falciparum (isolate 3D7)) (UniProt P62344); test: PfCDPK1 kinase inhibitors, biochemical, TCAMS library (AID 1159585; cut-off not given, nearly all actives have IC50 up to about 0.98 µM;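 further: inhibitors leave more ATP so luminescence rises with inhibition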); conditions: recombinant PfCDPK1, Kinase-Glo ATP depletion luminescence
[6] = target: Plasmodium falciparum protein kinase 6 (PK6, PF3D7_1337100) (UniProt Q8IDW1); test: PfPK6 kinase inhibitors, biochemical, TCAMS library (AID 1159586); conditions: recombinant PfPK6, Kinase-Glo ATP depletion luminescence
[7] = target: Protein kinase 7 (PK7), Plasmodium falciparum 3D7 (PF3D7_0213400) (UniProt Q7YTF7); test: inhibition of Plasmodium PK7 catalytic activity – biochemical, TCAMS antimalarial set, Kinase-Glo luminescence (AID 1159587); conditions: recombinant PfPK7, Kinase-Glo ATP depletion luminescence
[8] = target: Calcium-dependent protein kinase 4 (Plasmodium falciparum (isolate 3D7)) (UniProt Q8IBS5); test: PfCDPK4 kinase inhibitors, biochemical, TCAMS library (AID 1159588; cut-off not given, nearly all actives have IC50 up to about 0.91 µM); conditions: recombinant PfCDPK4, Kinase-Glo ATP depletion luminescence
Chain of Calcium-dependent protein kinase 4 (Plasmodium falciparum (isolate 3D7)) (Q8IBS5 whole entry, looked up): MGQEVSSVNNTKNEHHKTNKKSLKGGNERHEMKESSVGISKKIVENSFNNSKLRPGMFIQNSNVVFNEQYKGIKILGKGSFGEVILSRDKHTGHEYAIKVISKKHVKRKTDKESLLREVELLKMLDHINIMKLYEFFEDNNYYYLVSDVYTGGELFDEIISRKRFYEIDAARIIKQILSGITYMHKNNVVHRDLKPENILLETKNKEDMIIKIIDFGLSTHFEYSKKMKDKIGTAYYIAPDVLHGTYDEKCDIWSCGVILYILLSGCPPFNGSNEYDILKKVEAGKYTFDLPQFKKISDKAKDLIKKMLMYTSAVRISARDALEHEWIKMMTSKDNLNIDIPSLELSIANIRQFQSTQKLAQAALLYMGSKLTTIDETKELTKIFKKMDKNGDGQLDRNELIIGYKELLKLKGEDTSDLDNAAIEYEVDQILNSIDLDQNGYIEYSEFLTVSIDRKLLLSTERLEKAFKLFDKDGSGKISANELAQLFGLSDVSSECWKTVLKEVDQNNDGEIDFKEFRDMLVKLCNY

Chain of Protein kinase 7 (PK7), Plasmodium falciparum 3D7 (PF3D7_0213400) (Q7YTF7 1-343): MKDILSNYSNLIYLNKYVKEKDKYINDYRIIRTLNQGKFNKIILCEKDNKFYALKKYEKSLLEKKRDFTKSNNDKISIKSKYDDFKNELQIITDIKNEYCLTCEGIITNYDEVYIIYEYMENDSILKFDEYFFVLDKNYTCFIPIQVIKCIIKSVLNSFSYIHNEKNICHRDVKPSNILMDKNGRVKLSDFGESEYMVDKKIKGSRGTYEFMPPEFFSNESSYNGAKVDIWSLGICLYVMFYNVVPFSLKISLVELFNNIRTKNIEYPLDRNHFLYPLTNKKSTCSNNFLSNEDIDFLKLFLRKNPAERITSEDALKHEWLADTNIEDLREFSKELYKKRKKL
Chain of Calcium-dependent protein kinase 1 (Plasmodium falciparum (isolate 3D7)) (P62344 whole entry, looked up): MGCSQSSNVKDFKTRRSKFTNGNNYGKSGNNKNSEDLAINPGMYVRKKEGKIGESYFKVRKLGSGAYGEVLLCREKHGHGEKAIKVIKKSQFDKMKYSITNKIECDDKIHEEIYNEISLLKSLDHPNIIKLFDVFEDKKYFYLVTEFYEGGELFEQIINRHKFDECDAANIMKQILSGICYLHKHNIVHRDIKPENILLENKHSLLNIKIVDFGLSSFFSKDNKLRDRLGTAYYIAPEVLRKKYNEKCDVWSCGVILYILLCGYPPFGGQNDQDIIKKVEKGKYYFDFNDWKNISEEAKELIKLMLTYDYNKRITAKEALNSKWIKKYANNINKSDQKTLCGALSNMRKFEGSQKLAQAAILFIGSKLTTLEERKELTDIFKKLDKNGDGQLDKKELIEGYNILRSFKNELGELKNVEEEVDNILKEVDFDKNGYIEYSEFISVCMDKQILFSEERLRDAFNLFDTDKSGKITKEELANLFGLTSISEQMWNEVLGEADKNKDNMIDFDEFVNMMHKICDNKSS
Chain of Plasmodium falciparum protein kinase 6 (PK6, PF3D7_1337100) (Q8IDW1 1-305): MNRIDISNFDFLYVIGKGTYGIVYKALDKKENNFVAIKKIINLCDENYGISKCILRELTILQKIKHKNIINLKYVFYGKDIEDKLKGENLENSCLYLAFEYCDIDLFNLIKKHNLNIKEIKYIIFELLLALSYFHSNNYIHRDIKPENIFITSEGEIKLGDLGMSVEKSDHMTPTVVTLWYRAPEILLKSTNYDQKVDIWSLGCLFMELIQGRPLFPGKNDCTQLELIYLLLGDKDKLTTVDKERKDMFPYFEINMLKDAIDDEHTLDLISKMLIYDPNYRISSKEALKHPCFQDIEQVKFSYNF
Chain of L-lactate dehydrogenase (Plasmodium falciparum (isolate CDC / Honduras)) (Q27743 whole entry, looked up): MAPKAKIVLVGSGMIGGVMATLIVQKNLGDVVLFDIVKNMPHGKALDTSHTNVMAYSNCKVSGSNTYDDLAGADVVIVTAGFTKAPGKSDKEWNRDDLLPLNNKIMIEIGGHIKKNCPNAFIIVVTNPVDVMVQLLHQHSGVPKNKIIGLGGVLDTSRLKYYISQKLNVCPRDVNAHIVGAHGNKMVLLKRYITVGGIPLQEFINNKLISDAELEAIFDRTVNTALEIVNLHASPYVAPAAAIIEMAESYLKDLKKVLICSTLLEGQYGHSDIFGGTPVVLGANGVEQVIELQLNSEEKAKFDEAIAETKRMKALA

SMILES | growth inhibition [1] | inhibition [2] | inhibition [3] [%] | growth inhibition [4] | outcome [5] | outcome [6] | outcome [7] | outcome [8]
COc1ccc2c(NN=Cc3cccc([N+](=O)[O-])c3)cc(C)nc2c1 | 97% (active) | 18% | -6 | 101% (active) | inactive | inactive | inactive | inactive
Cc1cc(NCCCN2CCCC2=O)n2c(nc3ccccc32)c1C#N | 48% | 4% | -1 | 93% (active) | inactive | inactive | inactive | inactive
Cc1cc(NCCC(=O)Nc2ccccc2)nc(NCCc2cccnc2)n1 | 4% | -1% | -2 | 84% (active) | inactive | inactive | inactive | inactive
CCCCCCOc1ccc(N2C(N)=NC(N)=NC2(C)C)cc1 | 0% | 5% | 7 | 98% (active) | inactive | inactive | inactive | inactive
CCC1(CC)C(=O)N=C(N2CCCCC2)N(C)C1=O | 66% (active) | -4% | 1 | 89% (active) | inactive | inactive | inactive | inactive
FC(F)(F)c1ccc2nccc(NCc3ccccc3)c2c1 | 56% (active) | 18% | -9 | 93% (active) | inactive | inactive | inactive | inactive
O=C(NC1CC1)c1ccc(N2CCOc3ccc(Cl)cc32)s1 | 73% (active) | 8% | 5 | 94% (active) | inactive | inactive | inactive | inactive
COc1cccc(Nc2nc(C)cc(NC3CCN(Cc4ccccc4)CC3)n2)c1 | 46% | 15% | 8 | 102% (active) | inactive | inactive | inactive | inactive
CC[C@H]1CN(CCCC(=O)c2ccccc2)CC[C@H]1CCCc1ccnc2ccc(OC(=O)c3ccccc3)cc12 | 68% (active) | 28% | 1 | 83% (active) | inactive | inactive | inactive | inactive
CCNc1cc(C(=O)N[C@@H](Cc2ccccc2)[C@H](O)CNCc2cccc(OC)c2)c(OC)c(N2CCCCS2(=O)=O)c1 | 96% (active) | 11% | -8 | 97% (active) | inactive | inactive | inactive | inactive
Cc1ccc(C(NC(=O)C2CCCCC2)c2ccc3cccnc3c2O)cc1 (stereo not given) | 59% (active) | 69% (active) | 2 | 91% (active) | inactive | inactive | inactive | inactive
O=C(Nc1ccc(OC2CCN(Cc3ccsc3)C2)c(Cl)c1)c1ccsc1 (stereo not given) | 70% (active) | 4% | 0 | 85% (active) | inactive | inactive | inactive | inactive
N#Cc1ccc(CN2CCCN(c3ccc(NC(=O)c4ccc(F)cc4)cc3)CC2)cc1 | 61% (active) | 12% | -2 | 90% (active) | inactive | inactive | inactive | inactive
Cc1ccc2nc(-c3cc(-c4ccc(OCc5ccccc5)cc4)cnc3N)[nH]c2c1 | 87% (active) | 33% | 1 | 91% (active) | inactive | inactive | inactive | inactive
Cc1cc(NC(=O)Nc2ccc(C#N)cc2)c2ccccc2n1 | 49% | 88% (active) | -2 | 100% (active) | inactive | inactive | inactive | inactive
Cc1cc(N(C)CCCN2CCCCC2)nc(Nc2ccc(Cl)cc2)n1 | 82% (active) | 7% | -3 | 101% (active) | inactive | inactive | inactive | inactive
CC(C)c1ccc(CN(C)CCCCNC(=O)c2ccc(NC(=O)c3ccc(Cl)cc3)cc2)cc1 | 0% | 17% | 0 | 92% (active) | inactive | inactive | inactive | inactive
Fc1cccc(COc2ccc(Nc3ncnc4sc(C#CCNC5CCC5)cc34)cc2Cl)c1 | 73% (active) | 15% | 9 | 100% (active) | inactive | inactive | inactive | inactive
O=C(c1cc2nc3c(c(C(F)(F)F)n2n1)CCc1ccccc1-3)N1CCN2CCCC2C1 (stereo not given) | 3% | -8% | 0 | 94% (active) | inactive | inactive | inactive | inactive
CC(=O)Nc1ccc(CN2CCC(NC(=O)c3ccc(-c4cccc(C(F)(F)F)c4)s3)CC2)cc1 | 16% | 35% | -3 | 100% (active) | inactive | inactive | inactive | inactive

SMILES | growth inhibition [1] | inhibition [2] | inhibition [3] [%] | growth inhibition [4] | outcome [5] | outcome [6] | outcome [7] | outcome [8]
CC(C)(C)S[C@H]1S[C@H](SC(C)(C)C)[C@@H](OC(=O)c2ccccc2)C(OC(=O)c2ccccc2)[C@H]1OC(=O)c1ccccc1 (stereo not given in full) | 45% | -2% | 5 | 95% (active) | inactive | inactive | inactive | inactive
COc1ccc(Nc2nccc(NCC(O)c3ccc(C(F)(F)F)cc3)n2)cc1 (stereo not given) | 54% (active) | 6% | -1 | 98% (active) | inactive | inactive | inactive | inactive
COC(=O)Cc1ccc(N)c2ccccc12 | -1% | 2% | -1 | 98% (active) | inactive | inactive | inactive | inactive
NC(=O)c1cccc(C(=O)Nc2cccc(-c3ccc(-c4nc5ccc(C(F)(F)F)cc5[nH]4)cc3)c2)c1 | 78% (active) | 83% (active) | -1 | 100% (active) | inactive | inactive | inactive | inactive
COc1ccc(NC(=O)CCNc2ccnc(NCCc3ccc(F)cc3)n2)cc1 | 5% | 4% | -3 | 94% (active) | inactive | inactive | inactive | inactive
c1ccc(CN2CCC(NCc3ccccc3-c3cccc(CNCc4ccc5c(c4)OCO5)c3)CC2)cc1 | 69% (active) | 37% | 4 | 102% (active) | inactive | inactive | inactive | inactive
CNc1ccc(CNCc2cccc(-c3ccc(-c4nc5ccccc5[nH]4)cc3)c2)cc1 | 80% (active) | 18% | -5 | 102% (active) | inactive | inactive | inactive | inactive
COc1ccc2ncc(F)c(CCN3[C@@H]4CC[C@H]3CC(NCc3cc5c(cn3)OCS5)C4)c2n1 (stereo not given in full) | 48% | 15% | -2 | 95% (active) | inactive | inactive | inactive | inactive
COc1cccc2c(NCCNc3ccnc4c(OC)cccc34)ccnc12 | 86% (active) | 11% | 0 | 93% (active) | inactive | inactive | inactive | inactive
CN(C)CCN(C)Cc1ccc(-c2ccc(NS(=O)(=O)c3cccc4cccnc34)cc2)cc1 | 16% | 23% | -1 | 93% (active) | inactive | inactive | inactive | inactive
O=C(Nc1cc(F)cc(F)c1)N1CCOC(CCN2CCC3(CCc4ccccc43)CC2)(c2ccc(Cl)c(Cl)c2)C1 (stereo not given) | 86% (active) | 32% | 4 | 100% (active) | inactive | inactive | inactive | inactive
Cn1nc(-c2ccc(NC(=O)Nc3cc(C(F)(F)F)ccc3F)c(F)c2)c2cnc(NCCCN3CCOCC3)nc21 | 62% (active) | 31% | 3 | 100% (active) | inactive | inactive | inactive | inactive
O=C(Nc1cccc(-c2cccc(-c3ccc(F)cc3)n2)c1)c1ccc([N+](=O)[O-])o1 | 42% | 100% (active) | 4 | 99% (active) | inactive | inactive | inactive | inactive
COc1cccc(Nc2nnc(SCC(=O)NNC(=O)c3ccccn3)s2)c1 | 95% (active) | 52% (active) | -1 | 99% (active) | inactive | inactive | inactive | inactive
COc1cccc2cc(C(=O)N[C@@H](CC(C)C)C(=O)N[C@H](/C=N/NC(=O)Cc3cccnc3)CCc3ccccc3)oc12 | 54% (active) | 6% | 2 | 82% (active) | inactive | inactive | inactive | inactive
CCCN(CCC)C(=O)c1cc(C(=O)N[C@@H](Cc2ccccc2)[C@H](O)CNC2CC2)cc(N2CCCCS2(=O)=O)c1 | 98% (active) | -3% | 0 | 100% (active) | inactive | inactive | inactive | inactive
Cc1[nH]c(C)c(-c2ccc(C(=O)c3ccc(Cl)cc3)cc2)c(=O)c1Cl | 95% (active) | -1% | 4 | 98% (active) | inactive | inactive | inactive | inactive
Cc1cccc2c(N=NC(=S)N(C)C)c(O)[nH]c12 | 59% (active) | 48% | -5 | 96% (active) | inactive | inactive | inactive | inactive
CCCC(=O)NC(c1ccc(C(C)C)cc1)c1ccc2cccnc2c1O (stereo not given) | 37% | 50% (active) | 0 | 90% (active) | inactive | inactive | inactive | inactive
COc1ccc2nc(C)cc(NN=Cc3ccncc3)c2c1 | 68% (active) | 6% | 1 | 102% (active) | inactive | inactive | inactive | inactive
